ELG1 genotox = induces genotoxicity in HEK293T cells with luciferase-tagged ELG1. HEK293T ELG1-luciferase reporter, luminescence, 16 h. Potency, µM (series often up to 46 µM), for inactives: at the highest dose activity change, positive = activation, hits mostly activators. hit rate 1.3% among 330,000. AID 504466; note: % of control where 0% means no effect; nearly all actives have a fitted effect of over 60% in size
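Genotoxicity was scored as increased ELG1-luciferase reporter signal, measured by ONE-Glo luminescence (30 min, room temperature). Compound or vehicle exposure of the HEK293T reporter cells lasted 16 hr at 37°C.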
ELG1 DNA repair = blocks ELG1-dependent DNA repair in HEK293T cells | hit rate 2.3% among 330,000 | Potency, µM (highest dose often 46.1 µM), inactives show at the top dose activity change, negative = inhibition, usual class: inhibitors | AID 504467 | HEK293T ELG1-luciferase reporter, luminescence, 16 h; DNA damage induced by 5-fluorouridine; note: % is set by controls: 0 for no effect and ±100 for the full control effect; nearly all actives have a fitted effect of over 55% in size
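Quantitative HTS, concentration-response format. 2,000 cells/well co-treated with 5-fluorouridine and compound, 16 hr in 5% CO2 at 37 °C; ONE-Glo luminescence read after 30 min.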
SMN2 splice up = SMN2 splice variant enhancement. Potency, µM (titrated, usually from 46.1 µM), for inactives: top-dose activity change, positive = activation, most hits filed as activators. HEK293 SMN2-luciferase splicing reporter, luminescence, 30-36 h. hit rate 2.8% among 210,000; note: % of control where 0% means no effect; nearly all actives have a fitted effect of over 55% in size
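qHTS luciferase splicing reporter: luminescence rises when SMN2 exon 7 is included in transfected HEK293 cells. Compound exposure lasted 30-36 h at 37C, with 4.5 mM final sodium butyrate as control, followed by a ONE-Glo read.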
NPC1 prom act = activates the NPC1 promoter; Huh7 NPC1 promoter luciferase reporter, 24 h; Potency, µM (doses to about 9.22 µM), inactives show top-dose activation, hits mostly activators; hit rate 2.4% among 320,000; AID 485313; note: % of control where 0% means no effect; nearly all actives have a fitted effect of over 60% in size
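Huh7 cells stably carrying NPC1 promoter–luciferase, plated in Opti-MEM with 10% FBS for 2 h, were exposed to compound in DMSO for 24 h at 37 °C; luciferase reagent was added for 10 min and luminescence read.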
Rab9 prom act = activates the Rab9 promoter | Huh7 Rab9 promoter-luciferase reporter, luminescence, 24 h | Potency, µM (titrated, usually from 9.22 µM), for the others: at the highest dose activation, negative = inhibition, hits mostly activators | hit rate 2.8% among 320,000 | AID 485297; note: % of control where 0% means no effect; nearly all actives have a fitted effect of over 60% in size
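Rab9 promoter-driven luciferase in stably transfected Huh7 cells; 1500 cells/well rested 2 h, exposed to compound in DMSO for 24 h at 37 °C, 5% CO2. Luminescence read 10 min after adding luciferase reagent at ambient temperature.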
FLuc counter = firefly luciferase modulation, counter-screen for miR-21 project; hit rate 6.9% among 360,000; P08659; Potency, µM (top dose mostly 57.5 µM), for the others: at the top dose activity change, negative = inhibition, hits mostly inhibitors; purified FLuc, Km substrates, luminescence inhibition;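 note: plate controls were vehicle for no effect and reference inhibitor for full effect; nearly all actives have a fitted effect of over 55% in size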
Target sequence (P08659 whole entry, looked up): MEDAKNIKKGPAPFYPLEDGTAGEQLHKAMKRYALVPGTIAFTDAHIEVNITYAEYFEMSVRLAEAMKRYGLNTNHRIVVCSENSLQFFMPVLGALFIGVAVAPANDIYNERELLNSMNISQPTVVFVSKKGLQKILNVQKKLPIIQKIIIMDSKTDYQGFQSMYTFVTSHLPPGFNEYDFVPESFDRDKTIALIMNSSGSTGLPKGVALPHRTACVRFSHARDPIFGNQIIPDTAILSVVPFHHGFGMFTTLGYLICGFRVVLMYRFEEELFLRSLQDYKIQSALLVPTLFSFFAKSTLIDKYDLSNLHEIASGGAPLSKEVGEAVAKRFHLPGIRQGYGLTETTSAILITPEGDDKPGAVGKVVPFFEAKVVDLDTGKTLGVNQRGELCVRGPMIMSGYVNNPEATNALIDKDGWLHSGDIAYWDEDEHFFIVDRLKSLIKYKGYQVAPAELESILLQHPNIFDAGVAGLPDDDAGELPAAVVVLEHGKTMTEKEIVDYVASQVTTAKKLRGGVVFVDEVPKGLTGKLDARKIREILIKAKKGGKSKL
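Purified P. pyralis luciferase, 10 nM final, with Km-level 10 uM D-luciferin and 10 uM ATP in 50 mM Tris acetate pH 7.5, 10 mM Mg acetate, 0.01% Tween-20, 0.05% BSA; 6-point qHTS titration about 60 µM downward; luminescence read.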
Active calls of the source: *; ? = inconclusive; . = no result shown; [ ] = remark or other dose. Compounds with a hit are over-represented: about 9.3% of the library has one in this group of screens. Calls come from the whole dose curve; as a rule, active = well fitted curve in the direction sought with a large enough effect; inconclusive = small, poorly fitted or top-dose-only effect, or another doubt; inactive = no such curve, though single readings can be large; an effect the other way counts as inactive or inconclusive. Potency is the fitted concentration of half-maximal effect.

SMILES | ELG1 genotox | ELG1 DNA repair | SMN2 splice up | NPC1 prom act | Rab9 prom act | FLuc counter
CCCn1c(C(O)c2cc(OC)c(OC)c(OC)c2)nc2ccccc21 (configuration not stated) | -3% | 2% | . | 0% | -3% | -4%
CNC(=O)c1sc(-c2ccc(Cl)cc2)nc1C | . | . | ? | . | . | 15µM*
Cc1cc(NC(=O)C(C)SCC(=O)Nc2ccc(SC(F)F)cc2)no1 (configuration not stated) | -10% | ? | . | -1% | -4% | ?
CCOc1ccccc1NC(=O)N1CCc2cc(S(=O)(=O)N3CCC(C)CC3)ccc21 | . | . | 6% | . | . | -4%
O=C(COc1ccc(F)cc1)Nc1nnc(S(=O)(=O)N2CCc3ccccc32)s1 | . | . | . | . | . | -6%
CCOC(=O)c1c(S(=O)(=O)NCC(=O)Nc2cc(C)ccn2)c(C)n(C)c1C | 5% | ? | . | -2% | -1% | -1%
Cc1ccc(C)c(CN2C(=O)CSc3ccc(C(=O)NCCc4ccc(Cl)cc4)cc32)c1 | . | . | 1% | . | . | 2%
Cn1c(=O)c2c(nc(N/N=C/c3ccc(OC(=O)c4ccco4)cc3)n2Cc2ccccc2Cl)n(C)c1=O | -13% | 16µM* | -23% | -4% | -7% | 0%
O=C(NNC(=O)c1cccc(-n2cnnn2)c1)c1ccccc1 | 15% | 6% | -3% | -2% | -1% | 1%
Cc1ccc(NC(=O)Cc2nnc(SCC(=O)Nc3ccc(N4CCOCC4)cc3)n2C)cc1 | 5% | 10% | . | 2% | 0% | 12µM*
COc1ccc(OC)c(/C=C2\Oc3cc(OCC(=O)N4CCC[C@H]4C(=O)O)ccc3C2=O)c1 | 1% | 22% | . | 0% | 5% | ?
Cc1ccc2sc(N3CCN(C(=O)CCS(=O)(=O)c4ccc(Cl)cc4)CC3)nc2c1C | . | . | . | . | . | 1%
COc1ccccc1-c1c(NC(=O)c2ccco2)n(C)c2ccccc2c1=O | -1% | -10% | . | -4% | -4% | 0%
C/C(=N\NC(=O)C12CCC(C)(C(=O)O1)C2(C)C)c1ccccc1O (configuration not stated) | 5% | 21µM* | . | -4% | -32% | -11%
CC(C)CN1C(=O)c2ccc(NC(=O)c3ccco3)cc2C1=O | 17% | ? | . | ? | ? | 19µM*
CCOC(=O)CNc1c(-c2ccc(O)cc2)nc2ccc(Cl)cn12 | ? | ? | 38% | 20% | 29% | 15µM*
Cc1cc(O)ccc1Nc1nc(-c2cccnc2)cs1 | 7% | ? | . | ? | 0% | 6µM*
CC(=O)c1cccc(NS(=O)(=O)c2ccc(NC(=O)N3CCCCC3)cc2)c1 | 0% | 11% | . | -26% | -24% | 0%
COc1ccc(-n2nc([N+](=O)[O-])c(=NCCC3=CCCCC3)n2O)cc1 | ? | ? | ? | ? | 3.5µM* | ?
Cc1ccc(Cl)cc1NC(=O)c1cc(CN2CCCC2)on1 | . | . | . | . | . | 6%
CCOC(=O)c1cccc(C(=O)Nc2nc3ccc(OC)cc3s2)n1 | -6% | ? | 11µM* | 2.2µM* | 1.6µM* | 0.48µM*
O=C(CCc1nc2ccccc2s1)NC1CCOC1=O (configuration not stated) | 0% | 0% | . | 0% | 5% | 2%
COc1ccc(Nc2nc(-c3cccs3)nc3ccccc23)cc1 | -7% | ? | -23% | 0% | -6% | ?
COCCCNc1nc2c(-c3cccc(Br)c3)nnn2c2ccccc12 | . | . | 6% | . | . | -5%
O=C(Nc1nc2ccccc2[nH]1)c1cc2ccccc2o1 | 2.3µM* | ? | 4.5µM* | 2.2µM* | 1.1µM* | 1.3µM*
SMILES | ELG1 genotox | ELG1 DNA repair | SMN2 splice up | NPC1 prom act | Rab9 prom act | FLuc counter
Cn1c(N)c(C(=O)/C=C/c2ccccc2)c(=O)[nH]c1=O | ? | ? | . | ? | ? | 17µM*
O=C(C1=COCCO1)N1CCN(S(=O)(=O)c2cccc(F)c2)CC1 | 0% | 0% | . | 0% | -6% | 1%
CC(=O)c1cccc(NC(=O)c2ccc(N(Cc3ccc(C)cc3)S(C)(=O)=O)cc2)c1 | -26% | ? | -15% | 0% | -3% | 8%
CC[N+]1(CC)CC2CCC(C)(C1)C2(C)C (configuration not stated) | -19% | ? | -22% | 1% | 6% | 3%
CC(=O)N1N=C(c2cccc(NS(C)(=O)=O)c2)CC1c1cccs1 (configuration not stated) | 1% | -11% | 19% | -5% | -1% | -1%
O=C(COC(=O)C1CC1)Nc1ccc(Oc2ccccc2)cc1 | -2% | 10% | 6% | -2% | ? | 21µM*
O=C(NN1CCCCC1)c1cccc(COc2ccc(Cl)cc2)c1 | ? | ? | 14µM* | ? | 3.5µM* | 4.8µM*
O=C(COc1ccccc1)c1cn(CC(=O)N2CCCC2)c2ccccc12 | 1% | 0% | -8% | -1% | -2% | 21µM*
Cc1ccc(C)c(NC(=O)C2CCN(c3cc(C)nc4c(-c5ccc(Cl)cc5)c(C)nn34)CC2)c1 | . | . | 4% | . | . | -1%
CCc1nnc(NC(=O)CSc2nc3c([nH]c4ccccc43)c(=O)n2-c2cc(C)cc(C)c2)s1 | . | . | . | . | . | 2%
COC(=O)c1ccc(NC(=S)Nc2ccccn2)cc1 | ? | ? | 11µM* | 2.8µM* | 1.8µM* | ?
c1ccc2c(Oc3ccc4c(c3)OCO4)nncc2c1 | ? | ? | 10µM* | 1.3µM* | 0.63µM* | 6µM*
C=CCOc1ccc(C[C@H](N)C(=O)NC[C@H]2O[C@@H](n3cnc4c(N)ncnc43)[C@H](O)[C@@H]2O)cc1 | 9% | 11% | . | . | . | .
Cc1nc(-c2ccccc2)nc2sc(C(=O)c3ccc(F)cc3)c(N)c12 | 6% | -1% | . | 3% | -4% | 5%
CCOC(=O)c1[nH]c(C)c(C(=O)Nc2ccc(C)c(C)c2)c1C | 11% | 0% | 18% | ? | 1.4µM* | -9%
COc1cccc(Nc2cc(C)c3ccccc3n2)c1 | ? | ? | . | 25% | -3%[1.84 µM] | 24µM*
CSc1nc(SCC(=O)O)c2c3c(sc2n1)COC(C)(C)C3 | 2% | ? | . | -4% | -4% | ?
CCCc1ccc2oc(C(=O)NCc3nnc(C)o3)c(C)c2c1 | 9.2µM* | ? | . | 2µM* | 2.8µM* | 9.5µM*
CCc1c(C)c2ccc(O)c(CN3CCN(c4ccc(F)cc4)CC3)c2oc1=O | . | . | . | . | . | -1%
Cc1cccc(OCCn2c(=O)sc3ccccc32)c1 | ? | ? | 13µM* | ? | 2.8µM* | 11µM*

Bioassay records: PubChem BioAssay, National Center for Advancing Translational Sciences (NCATS)
